Over roughly 33,000 sequences, “E-score (-0.5 to 0.5)” has its median near -0.017; the highest 2% begin near 0.3. Many of the other results were omitted from the sample, so the highest values are more common in it than they were.
biological target: T1, Sut1 (UniProt P53032); assay: PBM E-score (8-mer binding enrichment) (E-score (-0.5 to 0.5)); higher = stronger / more preferred TF binding; conditions: protein concentration: 200 nM; construct: GST-full length
T1 sequence: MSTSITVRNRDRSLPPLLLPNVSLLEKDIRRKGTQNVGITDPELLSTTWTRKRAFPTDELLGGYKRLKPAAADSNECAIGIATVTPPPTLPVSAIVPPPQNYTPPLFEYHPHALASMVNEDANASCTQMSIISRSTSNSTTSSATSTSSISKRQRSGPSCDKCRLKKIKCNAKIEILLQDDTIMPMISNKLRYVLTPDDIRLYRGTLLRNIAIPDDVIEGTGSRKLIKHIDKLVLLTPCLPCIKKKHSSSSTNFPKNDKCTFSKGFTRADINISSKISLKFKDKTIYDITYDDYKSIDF
Outline: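 Full-length yeast transcription factors or their DNA-binding domains, GST-tagged and expressed with PURExpress, were applied at about 100-200 nM to universal all-10-mer Agilent arrays. These arrays had been made double-stranded by primer extension on fresh or once-stripped slides. Detection used fluorescent anti-GST, normalisation used masliner, and E-scores for ungapped eight-base words pooled with reverse complements came from the Universal PBM Analysis Suite.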

| Sequence | PBM E-score |
| --- | --- |
| CCCGGAAC | 0.129 |
| GGTCCGCA | 0.241 |
| AGGAGATC | 0.0207 |
| GACAACGA | 0.104 |
| GTTTAAAC | 0.31 |
| CTTTCGGC | 0.0219 |
| GGCGTCGA | -0.167 |
| ACGGAGCA | 0.207 |
| AAGCCTGA | -0.208 |
| CAAAGTTG | -0.0132 |
| AATCCGCT | -0.0383 |
| CGTTCGGA | 0.385 |
| CAGGTGGC | -0.219 |
| TAACGGAA | 0.309 |
| AGGACTGC | -0.334 |
| CTTACTCC | 0.365 |
| AATAATAT | 0.346 |
| ACAGGACC | -0.108 |
| ATCGGTAG | 0.0989 |
| TCTCCAAA | -0.0978 |
| TGTCCTAA | -0.0608 |
| ATACGTTC | -0.101 |
| AACTAATA | 0.324 |
| AGCTGCAG | 0.0539 |
| CTAACTCC | 0.221 |

| Sequence | PBM E-score |
| --- | --- |
| CATATAAA | 0.15 |
| GACACTGA | 0.0506 |
| AGATTGAG | 0.0927 |
| TAATTTCA | 0.346 |
| AAAACTGA | 0.12 |
| GACACTCC | 0.314 |
| TAAATAAA | 0.247 |
| AAAATTAG | 0.155 |
| CTGATTTC | 0.0415 |
| ACGCGGCC | -0.273 |
| AGGCCCTG | -0.302 |
| CTGAGATC | -0.209 |
| GTAAACGA | -0.0179 |
| TTCCGGAA | 0.395 |
| AAGCCAAC | 0.118 |
| CAGTACGA | -0.0772 |
| ACAATCGG | 0.259 |
| TCATATAA | 0.121 |
| GCCGTCCA | 0.00979 |
| ATATAGAG | 0.0735 |
| CATAACAC | 0.0299 |
| AAATATGC | 0.054 |
| CTCAGGAG | -0.179 |
| AGTCTCCG | 0.316 |
| GACGGTCA | -0.253 |

| Sequence | PBM E-score |
| --- | --- |
| AGGACTTA | -0.0276 |
| AAGATAGG | 0.013 |
| TATATACA | 0.316 |
| ACAGTCAC | -0.176 |
| GTCCGGCA | 0.317 |
| GCAATACA | 0.196 |
| CGACCTGA | -0.184 |
| AATATTAT | 0.319 |
| ACGCCGCT | -0.0911 |
| CGAGTTTA | 0.0867 |
| GCCGGTAA | 0.121 |
| CGTCCGGC | -0.0125 |
| AATCGGAA | 0.38 |
| TAACCGCA | 0.0567 |
| CAACGGAA | 0.25 |
| GAAACTTC | 0.0956 |
| AGGAGCGA | -0.00713 |
| AAAACAAG | 0.0776 |
| GCTCCCTA | -0.123 |
| AATACGGA | 0.286 |
| GTGGGAAA | -0.0448 |
| AAATTAAC | 0.236 |
| TGGGTTAA | -0.0031 |
| AGAGGCTC | -0.103 |
| CCCTCGAC | -0.327 |

| Sequence | PBM E-score |
| --- | --- |
| ATTAGATA | 0.175 |
| GGAAGCCC | -0.0417 |
| TCATTCCA | 0.0304 |
| TATATTAA | 0.315 |
| AGGGCCCG | -0.184 |
| ATAATAAT | 0.295 |
| ATCAAACG | 0.132 |
| ATTTATTA | 0.269 |
| CCTCGGTA | -0.0533 |
| CGGAGTAA | 0.483 |
| AATCTGTC | 0.133 |
| AGTTATAA | 0.155 |
| ATGGGGAA | -0.0455 |
| ATGTAATG | 0.23 |
| ACTCCGCC | 0.438 |
| AACAATAC | 0.0474 |
| TACTAATA | 0.181 |
| GGGGGTTA | -0.405 |
| ATCTCCAA | 0.158 |
| CAGCTCCG | 0.461 |
| CCACCGGA | 0.362 |
| AATAGCTC | -0.207 |
| GAATCGGA | 0.376 |
| CGGAGCCA | 0.294 |
| ACCGAAGA | 0.222 |

| Sequence | PBM E-score |
| --- | --- |
| AACCCCCG | -0.193 |
| GGGGCCAC | -0.304 |
| AGCCCGGG | 0.0766 |
| CATATATG | 0.0281 |
| CCGACAAG | 0.115 |
| GTATACTA | -0.155 |
| CATGTCCA | 0.0978 |
| CATTATAA | 0.126 |
| CGTAATGC | 0.0921 |
| GCGCTAGC | -0.26 |
| AAGTCTAC | 0.004 |
| GCAGGTAC | -0.132 |
| AGGAGCTC | -0.18 |
| TAAAATTA | 0.34 |
| ATGAACCC | 0.00896 |
| AGTAACTC | 0.115 |
| CCGACTCA | 0.0266 |
| TCCCTAGA | -0.00999 |
| AGCCAGCG | -0.249 |
| ACCCAGAC | -0.0554 |
| TAATAATA | 0.282 |
| AACTAGCG | -0.0241 |
| ATACATTA | 0.234 |
| AAATAATG | 0.297 |
| ACCGGCGA | -0.0414 |

| Sequence | PBM E-score |
| --- | --- |
| GGCTCCCA | -0.12 |
| TTATATAA | 0.358 |
| CCCCGGCG | -0.00882 |
| ACCGATCA | 0.12 |
| GAGTCGGC | 0.00136 |
| AGGAGAAG | -0.165 |
| CGGCGGTA | 0.14 |
| ATCTCCGC | 0.399 |
| AATACAAG | 0.123 |
| GAGCTATC | -0.0645 |
| TACTGAGA | -0.055 |
| CTAGATGA | -0.0501 |
| AAATCGGG | 0.0832 |
| GGCTGGAC | -0.278 |
| CAGACTCC | 0.0916 |
| AAACCTAT | 0.123 |
| GCCAAGGC | -0.29 |
| AGTACTCA | 0.0483 |
| ATTCGGGC | -0.0696 |
| AACGGAAT | 0.294 |
| AGAGTTCA | -0.0646 |
| GTACGGAA | 0.22 |
| GGCCGGCC | -0.0421 |
| AGACCAAG | 0.186 |
| GAAATTGC | -0.0449 |

| Sequence | PBM E-score |
| --- | --- |
| CCCGTTAA | -0.176 |
| CCACGGAC | 0.202 |
| TAGTCGGA | 0.317 |
| CTCTAAAG | -0.0246 |
| TATTCCGA | 0.321 |
| GTCCTAGA | -0.141 |
| TACCGGGA | 0.229 |
| TACTCCGA | 0.491 |
| ACAACTCT | 0.0085 |
| GCGGAGCC | 0.113 |
| GAACAGTC | 0.0217 |
| GTTCCGAA | 0.267 |
| TAAAGAAA | 0.301 |
| GTTAAAGA | 0.0511 |
| GCTATAAA | 0.194 |
| ATTCCGGG | 0.295 |
| CCGGATAA | 0.285 |
| AAGCTCCG | 0.455 |
| TCATTAAA | 0.315 |
| AGTACTCG | 0.0601 |
| CCTTCGGC | -0.233 |
| AAATTAAT | 0.292 |
| CTAAATTA | 0.24 |
| GCGCTTGA | 0.0596 |
| GTCGCGCA | 0.0446 |
